# CHO-K1 Ca PAM: nonselective activator or artifact in parental CHO-K1 calcium assay. activation, % at 3 µM. hit rate 0.02% among 360,000. ATP EC20, Fluo-8 calcium fluorescence; 0% at ATP EC20, 100% at ATP max. AID 602247;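 active = activation above the run cutoff, the mean activation of all test compounds plus 3 SD, cut at about 40% in these data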;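 also: peak over basal fluorescence ratio in a 140 s read after ATP addition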
# CHO-K1 Ca antag: M1 antagonist counterscreen hit in parental CHO-K1 cells. inhibition, % at 3 µM. ATP-induced calcium, Fluo-8 fluorescence. hit rate 0.6% among 360,000. AID 602250;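 active = inhibition above a per-plate cutoff, the plate's mean sample inhibition plus 3 SD, cut at about 24% in these data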;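 also: 0% = DMSO plus EC80 ATP and 100% = DMSO alone without ATP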
# CHRM1 PAM: human CHRM1 positive allosteric modulation. activation, % at 3 µM. CHO-K1 hM1, Fluo-8 calcium fluorescence, ACh EC20; 0% = ACh EC20, 100% = maximal ACh. hit rate 0.088% among 360,000; in the data active = activation above about 19%, passing the limit was not always enough
# Target sequence (P11229 whole entry, looked up): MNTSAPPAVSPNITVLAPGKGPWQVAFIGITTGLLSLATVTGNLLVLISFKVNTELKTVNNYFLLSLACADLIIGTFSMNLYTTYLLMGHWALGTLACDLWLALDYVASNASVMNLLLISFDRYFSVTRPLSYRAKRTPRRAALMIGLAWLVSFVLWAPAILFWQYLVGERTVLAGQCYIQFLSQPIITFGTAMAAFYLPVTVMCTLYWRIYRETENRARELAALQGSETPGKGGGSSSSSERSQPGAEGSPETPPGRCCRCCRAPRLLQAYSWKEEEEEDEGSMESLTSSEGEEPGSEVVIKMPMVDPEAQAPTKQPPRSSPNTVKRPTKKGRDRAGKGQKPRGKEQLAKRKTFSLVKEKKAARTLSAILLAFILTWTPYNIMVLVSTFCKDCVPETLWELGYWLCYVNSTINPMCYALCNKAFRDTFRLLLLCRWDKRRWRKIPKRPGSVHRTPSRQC
# CHRM1 agonist: human M1 muscarinic receptor agonism; activation, % at 3 µM; hit rate 0.33% among 360,000; AID 588814; CHO-K1 hM1, Fluo-8 calcium fluorescence, agonist mode; 0% DMSO, 100% acetylcholine EC100;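 active = activation above the run's mean compound activation plus 3 SD, cut at about 16% in these data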;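 also: peak over basal fluorescence ratio within a 140 s kinetic read after compound addition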
# CHRM1 antagonist: human CHRM1 antagonism. CHO-K1 hM1, Fluo-8 calcium fluorescence, ACh EC80 antagonist. hit rate 1.3% among 360,000. inhibition, % at 3 µM. P11229. AID 588852;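 active = percent inhibition above its own plate's cutoff, namely the mean of that plate's compound wells plus 3 SD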;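 also: peak over basal fluorescence ratio during 140 s after agonist addition; 0% = ACh EC80 plus DMSO and 100% = DMSO alone without agonist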
# M1 ag parental: nonselective activator or artifact in parental CHO-K1 cells; Fluo-8 calcium fluorescence; scaled to maximal ATP response, vehicle zero; activation, % at 3 µM; hit rate 0.48% among 360,000; in the data active = activation above about 15%;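 also: untransfected CHO-K1 host cells lacking M1 receptor as counterscreen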
# * = called active by the depositor. An excerpt weighted towards active compounds, which were near 2.4% of everything screened.
SMILES,CHO-K1 Ca PAM,CHO-K1 Ca antag,CHRM1 PAM,CHRM1 agonist,CHRM1 antagonist,M1 ag parental
O=C(NCCCN1CCCC1=O)C(=O)NCC1OCCCN1S(=O)(=O)c1ccccc1 (stereo not given),13,-6,13,-3,-17,1
CC1(C(=O)Nc2ccc3[nH]ncc3c2)CCN1C(=O)Cc1ccc(-c2ccccc2)cc1 (stereo not given),-7,11,-14,7,28*,13
O=C(c1ccco1)N1CCN(C(c2ccccc2Cl)c2nnnn2Cc2ccco2)CC1 (stereo not given),-9,18,-16,2,29*,4
O=C(NCCCN1CCOCC1)c1ccc(Sc2cccc(Cl)c2)c([N+](=O)[O-])c1,6,-5,-27,-13,83*,2
O=C(CC(c1ccccc1O)N1CCCCC1)N1CCCCC1 (stereo not given),-2,-1,-23,-6,70*,0
CCOc1ccc(NC(=O)C(C)C(Cc2ccc(C)cc2)C(=O)O)cc1 (stereo not given),10,0,4,-4,-12,0
FC(F)(F)c1cccc(/C=N/NC(=S)NC2CCCCC2)c1,10,-7,7,0,-2,19*
NC(c1csc(NC(=O)c2cccc(OC(F)(F)F)c2)n1)c1ccccc1Cl (stereo not given),19,1,5,3,5,4
COc1cc(CN2CCCC(C(=O)c3ccc(C(C)(C)C)cc3)C2)cc(OC)c1O (stereo not given),-4,-7,-15,-10,9,1
CCCNC(=O)c1nnsc1S(=O)(=O)c1ccc(Cl)cc1,7,0,-20,-6,96*,0
CC(C)(C)c1ccc(C(=O)NC(=S)NNC(=O)c2cccs2)cc1,-16,10,-28,92*,27*,85*
CCN1CCN(c2ccc(S(=O)(=O)N3CCOCC3)cc2NC(=O)c2ccccc2OC(F)F)CC1,10,-8,4,20*,-5,2
O=c1[nH]c(/C=C\c2cccc(Cl)c2)nc(O)c1[N+](=O)[O-],-10,9,0,-2,-5,-1
O=[N+]([O-])c1ccc(C2=NN(c3ccccc3)C(c3ccco3)C2)cc1 (stereo not given),-16,59*,-22,78*,71*,71*
O=c1[nH]nc(Br)c(=O)n1C(c1ccccc1)c1ccccc1,28,-14,-13,19*,8,26*
CC(OC(=O)CC1CC2CCC1C2)C(=O)Nc1cccc(S(=O)(=O)N2CCOCC2)c1 (stereo not given),3,7,24*,6,-26,1
CCn1c(C)c(C(C)=O)c(N2CCCCC2)nc1=S,10,5,3,-5,-5,-1
CCNS(=O)(=O)c1ccc(Br)c(OC)c1,23,2,5,-4,-5,5
OC(c1cccc(Cl)c1)c1nc(-c2ccc(Cl)cc2)cs1 (stereo not given),7,2,9,0,1,-1
Cc1cccc(-c2ccc3[nH]c4c(c3c2)CCN2C[C@@H]([C@H](C)OC(=O)Nc3ccccc3C)[C@@H](N(C)C(=O)Nc3ccccc3C)C[C@@H]42)c1,-1,1,-2,3,-4,1
O=C(N/C(=C\c1ccccc1)C(=O)N1CCOCC1)c1ccccc1Cl,-18,-2,0,-2,3,1
CC(=O)N1c2ccc(S(=O)(=O)N3CCC(C(=O)N4CCC(C)CC4)CC3)cc2CC1C (stereo not given),8,-17,4,-4,-9,2
COc1cc(/C=C2\SC(=S)N(NC(=O)c3ccc(O)cc3)C2=O)ccc1O,-21,13,-13,37*,35,23*
COc1ccc(C(O)(CCN2CCCCC2)C2CCCCC2)cc1 (stereo not given),-4,3,-27,-9,101*,0
Cc1ccccc1Nc1nc(N)nc(CSc2nc3ccccc3c(=O)n2C)n1,-2,29*,-13,8,31,18*
SMILES,CHO-K1 Ca PAM,CHO-K1 Ca antag,CHRM1 PAM,CHRM1 agonist,CHRM1 antagonist,M1 ag parental
O=C(NCC1CCCO1)c1cccs1 (stereo not given),-2,-1,19*,-3,-19,0
CC1CCN(c2nc3ccc(C(=O)N4CCN(Cc5ccc6c(c5)OCO6)CC4)cc3s2)CC1,3,9,-17,-11,29*,0
Cc1nn(S(=O)(=O)c2ccccc2)c(C)c1Sc1ccc([N+](=O)[O-])cc1,-2,-4,-14,-4,13,6
CC(C)Cn1c(N)c(C(=O)COC(=O)COc2cccc(C(F)(F)F)c2)c(=O)n(C)c1=O,-12,17,-14,2,32*,15*
CCOC(=O)c1oc2c(O)c(O)ccc2c(=O)c1-c1nncn1-c1ccccc1,-1,-6,2,-3,1,0
Cc1ccc(NS(=O)(=O)c2cccc(C(=O)NCC(c3ccco3)N3CCCC3)c2)cc1 (stereo not given),-14,-1,10,-3,-9,2
O=C(Nc1ccccc1Br)C1CC(=O)N(c2ccc3c4c(cccc24)CC3)C1 (stereo not given),17,-10,17,-8,-14,1
O=C1CCc2cc(S(=O)(=O)Nc3ccccc3)ccc2N1,3,-6,5,-2,1,1
COc1ccccc1CNC(=O)C1CCCC1,-16,-8,-4,-1,6,0
Cc1nc2c(-c3ccccc3)c(C)nn2c(C)c1CCC(=O)NCc1ccco1,19,-8,6,-1,-9,0
Cc1ccccc1S(=O)(=O)N(CC(O)CN1CCCCC1)c1ccccc1 (stereo not given),-6,-11,-2,-6,5,0
Cc1ccc(NC(=S)NC2CCSc3ccccc32)cc1C (stereo not given),-9,14,-22,-5,79*,1
CCCCCCCCCCCCCCCC[N+](C)(C)Cc1ccc(F)cc1,32,-21,-24,-8,44*,1

# Source: PubChem
